A selection: hits, their analogues and other compounds. The true share with any hit is near 6.6%.
Autofluor 339: intrinsic fluorescence of library compounds, ex339/em460 – biochemical, MLSMR library, data from DPM-DC assay, artefact control, profiling panel; fluorescence fold increase at 10 µM; 65,000 tested, 5.5% active; compound autofluorescence, ex339/em460 nm, NADH buffer; active compounds read high; 1 = no-compound wells, NADH background;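 active = at 10 µM, mean starting fluorescence two-fold or more over control wells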;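 also: signal is the first read of a kinetic run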
PMK inhibit: blocks S. pneumoniae phosphomevalonate kinase; 65,000 tested, 0.49% active; inhibition, % at 10 µM; purified PMK, PK/LDH-coupled NADH absorbance 340 nm;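 active = top-ranked compounds by inhibition in the single 10 µM screen, taking a fixed number of the strongest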;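 also: 0% = full reaction with DMSO carrier and 100% = background rate without enzyme reaction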
MK inhibit: inhibitors of Streptococcus pneumoniae mevalonate kinase. 65,000 tested, 0.48% active. inhibition, % at 10 µM. AID 555. purified MK, PK/LDH-coupled NADH absorbance 340 nm;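 active = ranked among the strongest by inhibition in the single 10 µM screen, a fixed top-ranked set picked for dose follow-up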
NADH coupling: blocks coupling enzymes of NAD/NADH assays; coupled PK/LDH NADH assays, four targets; IC50, µM (doses to about 10 µM), for the others: at the top dose inhibition; 65,000 tested, 0.02% active;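 active = single-dose screening hits from any of four coupled enzyme assays that gave an IC50 when retested across doses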;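 also: the DPM-DC format reads NADH fluorescence rather than 340 nm absorbance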
Spn DPM-DC inh: blocks S. pneumoniae diphosphomevalonate decarboxylase; purified DPM-DC, PK/LDH coupled NADH fluorescence; calls only at 10 µM; 65,000 tested, 0.49% active; AID 556;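 active = the 320 compounds with the highest percent inhibition in the single-dose primary screen, excluding strongly autofluorescent ones, cut at about 32% in these data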;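 also: kinetic rate of NADH fluorescence loss reporting ADP formed by the decarboxylase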
* marks the source's active call; other numbers are inactive results; i = inactive; . = no result shown; + = active, no number.

SMILES	Autofluor 339	PMK inhibit	MK inhibit	NADH coupling	Spn DPM-DC inh
CCN(CC)C(=O)Cn1nc(-c2ccccc2O)nc1SCC(=O)Nc1ccc(OC)cc1	1.1	14	4	6%	i
O=C(NCc1cccs1)C1CCCN(c2nc3ccccc3o2)C1 (stereo unspecified)	1.1	25*	10	12%	i
COc1ccc(Cn2nnnc2C(c2ccccn2)N2CCN(c3cc(Cl)ccc3C)CC2)cc1 (stereo unspecified)	1	28*	4	3%	i
Cc1oc2cc3c(C(=O)N4CCN(C)CC4)c(C)oc3cc2c1C(=O)N1CCN(C)CC1	1	22	9	12%	i
Cc1cc(C)cc(CC2CC(=O)N(c3nc(C)cc(C)n3)C2=O)c1 (stereo unspecified)	1	25*	6	10%	i
CN1CCN(c2ncnc3c2[nH]c2ccc(F)cc23)CC1	2.3*	0	8	4%	.
Cn1c(=O)c(C(=O)CSc2nncs2)c(N)n(Cc2ccccc2)c1=O	1	0	9	3%	i
CCc1c(C(=O)NCc2ccc3c(c2)OCO3)[nH]c(C)c1C(C)=O	1.1	7	3	3%	i
Cc1cc(C)c(C)c(OCC(=O)NCc2nc(-c3ccccc3)no2)c1	1.2	0	10	5%	i
Brc1c(CSc2nncn2-c2ccccc2)nc2ncccn12	4*	0	0	0%	.
CC1C(=NO)C(C)C(c2ccc(N(C)C)cc2)NC1c1ccc(N(C)C)cc1 (stereo unspecified)	1.1	11	0	4%	i
C=CCn1nnc2sc3c(c2c1=O)CCC(C)C3 (stereo unspecified)	0.98	0	15	6%	i
COC(=O)c1[nH]c2cc(OC)ccc2c1NC(=O)CCN1CCCCC1	1.2	8	7	4%	i
O=C1C(=C2CCCCC2)SC(=S)N1Cc1ccco1	1	9	2	4%	i
COc1ccc2oc(-c3ccccc3)c(C(=O)N3CCOCC3)c2c1	2.1*	9	6	8%	.
O=C(Cn1cnc2ccccc21)Nc1cc(C(F)(F)F)ccc1N1CCOCC1	1.1	14	0	5%	i
O=C(c1ccco1)N1CCN(c2nc3ccccc3c(=O)n2-c2ccccc2)CC1	1.8	4	4	3%	i
COc1ccc(OC)c(-n2c(SCC(=O)Nc3cc(C)on3)nnc2-c2c[nH]c3ccccc23)c1	1.1	0	8	3%	i
COc1ccc(-c2ccc(-c3noc(-c4ccccc4C)n3)c(OC)n2)cc1	3.8*	3	0	2%	.
OCCNc1ncnc2c1ncn2Cc1ccccc1	1.1	12	14	9%	i
CC12CC(NC(=O)N1c1cccc(C(=O)N3CCN(c4ccccn4)CC3)c1)c1ccccc1O2 (stereo unspecified)	1.1	21	0	7%	i
O=C(Cn1cccc1)N1CCN(C(c2ccccc2)c2ccccc2)CC1	1	11	7	12%	i
CC(C)(C)NC(=O)Nc1ccc2nccnc2c1	2.2*	8	7	8%	.
Cc1ccc(N=c2oc3cc(O)ccc3cc2C(N)=O)cc1	2.2*	1	6	2%	i
COc1ccc(-c2c3c(=O)n(C)c(=O)n(C)c3cn2Cc2ccccn2)cc1	1.3	7	4	4%	i
SMILES	Autofluor 339	PMK inhibit	MK inhibit	NADH coupling	Spn DPM-DC inh
COc1ccc(CN(C)CCc2ccccn2)c(OC)c1OC	1.1	4	68*	24%	i
Cc1c(OCC(=O)OC(C)(C)C)ccc2c3c(c(=O)oc12)CCC3	1.9	0	4	1%	i
Cc1cc(N2C(=O)C3C4c5ccccc5C(c5ccccc54)C3C2=O)no1 (stereo unspecified)	1.1	1	2	2%	i
COc1ccc(-c2c(C)oc3c(CN4CCN(CCO)CC4)c(O)ccc3c2=O)cc1OC	3.9*	0	0	0%	.
COc1ccc(S(=O)(=O)N2CCN(CC(=O)Nc3ccc(C)c(F)c3)CC2)cc1	0.96	8	6	4%	i
CCn1c(SCC(=O)Nc2cccc(C(C)=O)c2)nnc1C(C)C	1.2	16	0	35%	+
O=C(Nc1ccc(Cl)cc1)Nc1ccccc1C(=O)NCc1ccco1	2.1*	2	4	7%	i
O=C1c2cccnc2C(=O)N1Cc1ccc(F)cc1	1	16	3	6%	i
O=C(NC1CCCC1)c1ccc2nc(-c3ccco3)c(-c3ccco3)nc2c1	2.9*	19	20	17%	i
CCOC(=O)c1nc(N)c(C(=O)OCC)[nH]1	2.3*	0	6	3%	.
CCOC(=O)c1[nH]c2cc3c(cc2c1NC(=O)CN1CCC2(CC1)OCCO2)OCO3	2.3*	0	2	1%	.
CC(=O)N1CCN(c2nc3cc4c(cc3nc2NS(=O)(=O)c2ccccc2)OCCO4)CC1	2.7*	27*	3	13%	i
CCn1nnc(NC(=O)c2cccc(-c3cc4ccccc4oc3=O)c2)n1	3.9*	9	67*	38%	.
COc1ccc2nc(NC(=O)C3CCCN(S(=O)(=O)c4cccc5nonc45)C3)sc2c1 (stereo unspecified)	1	15	70*	28%	i
CCOc1ccccc1Oc1c(C)oc2c(CN3CCN(C)CC3)c(O)ccc2c1=O	3.9*	14	9	12%	.
CCC1Cc2c(nc3c4c(nc(N5CCOCC5)c(C#N)c24)NC(C)=N3)O1 (stereo unspecified)	3.3*	4	3	3%	.
O=C(CN1c2cccc3cccc(c23)S1(=O)=O)NCc1ccc2c(c1)OCO2	1.8	2	2	7%	i
COc1ccccc1N1CCN(C(=O)c2cnn3cccnc23)CC1	1.1	4	2	2%	i
CCOC(=O)CSc1nc(C)c2cc(OC)ccc2n1	3.7*	0	0	0%	.
CCN1C(=O)c2cccc3c(S(=O)(=O)NCCCN4CCOCC4)ccc1c23	3.9*	20	6	15%	i
Cc1cc(NC(=O)c2cc(-c3cccnc3)nc3c(C)c(C)ccc23)no1	2.9*	5	3	3%	i
CCOc1ccc2nc(C)cc(C(=O)O)c2c1	3.8*	5	8	7%	.
CCOC(=O)c1oc2c(CN3CCN(C)CC3)c(O)ccc2c(=O)c1-c1ccccc1OC	0.97	1	1	1%	i
COc1ccc(-c2nn(CC(=O)N(C)C)c(=O)c3ccccc23)cc1	1.1	7	12	8%	i
CCOC(=O)N1CCN(C(=O)Nc2ccc3nc(C)c(C)nc3c2)CC1	2.2*	5	8	7%	.
C=CCn1cnc2c(NCc3ccccc3)ncnc21	1	0	+	6%	i
CCc1cc2c(=O)c(-c3nc4ccccc4n3C)c(C)oc2c(CN2CCN(CCO)CC2)c1O	2.2*	0	6	3%	.
Clc1ccc(COc2ccccn2)c(Cl)c1	1.1	0	0	0%	i
